Experimental data taken from PubChem BioAssay (NCATS).
Records with an inconclusive call do not appear. The list shows a part of the results. Where a call stands in place of a potency, no number is given. Active and inactive are the calls of the source. Unless noted, calls follow the shape of the dose curve; as a rule, active = well fitted curve in the direction sought with a large enough effect; inconclusive = small, poorly fitted or top-dose-only effect, or another doubt; inactive = no such curve, though single readings can be large; an effect the other way counts as inactive or inconclusive.

Legend:
[1] = target: Rap guanine nucleotide exchange factor 3 (Homo sapiens) (UniProt O95398); assay: Confirmatory qHTS for agonist of cAMP-regulated guanine nucleotide exchange factor 3 (EPAC1) (AID 1645881);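 also: EPAC1 catalysed release of BODIPY-GDP from Rap1B seen as fluorescence loss; nearly all actives have a fitted effect of over 75% in size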
Rap guanine nucleotide exchange factor 3 (Homo sapiens), sequence (O95398 whole entry, looked up): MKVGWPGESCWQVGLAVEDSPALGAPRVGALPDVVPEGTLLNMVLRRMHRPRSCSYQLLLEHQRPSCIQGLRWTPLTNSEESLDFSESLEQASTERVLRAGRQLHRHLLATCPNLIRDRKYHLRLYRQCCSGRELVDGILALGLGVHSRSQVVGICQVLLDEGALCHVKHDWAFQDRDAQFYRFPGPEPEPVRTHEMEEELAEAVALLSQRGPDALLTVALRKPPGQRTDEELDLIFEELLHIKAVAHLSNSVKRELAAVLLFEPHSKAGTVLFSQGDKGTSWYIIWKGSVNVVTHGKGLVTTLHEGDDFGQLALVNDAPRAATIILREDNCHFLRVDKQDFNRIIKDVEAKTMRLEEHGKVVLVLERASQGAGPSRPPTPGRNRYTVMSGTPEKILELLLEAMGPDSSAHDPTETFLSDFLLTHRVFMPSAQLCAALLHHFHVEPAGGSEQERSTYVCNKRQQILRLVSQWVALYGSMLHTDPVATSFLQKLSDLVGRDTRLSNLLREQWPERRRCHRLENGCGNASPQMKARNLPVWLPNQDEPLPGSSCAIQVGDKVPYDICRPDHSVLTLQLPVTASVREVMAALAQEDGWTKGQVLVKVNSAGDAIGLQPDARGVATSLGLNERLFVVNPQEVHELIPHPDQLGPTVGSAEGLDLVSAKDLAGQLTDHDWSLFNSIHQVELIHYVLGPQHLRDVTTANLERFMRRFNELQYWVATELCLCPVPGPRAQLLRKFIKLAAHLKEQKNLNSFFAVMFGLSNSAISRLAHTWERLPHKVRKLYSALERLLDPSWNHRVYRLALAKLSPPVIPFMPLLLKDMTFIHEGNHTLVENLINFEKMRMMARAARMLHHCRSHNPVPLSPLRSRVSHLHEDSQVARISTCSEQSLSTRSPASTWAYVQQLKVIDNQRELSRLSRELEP

[2] = target: Rap guanine nucleotide exchange factor 4 (Homo sapiens) (UniProt Q8WZA2); assay: Confirmatory qHTS for agonist of cAMP-regulated guanine nucleotide exchange factor 4 (EPAC2) (AID 1645884);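 also: nucleotide exchange releases bodipy-GDP from Rap1 and this lowers its fluorescence; nearly all actives have a fitted effect of over 65% in size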
Rap guanine nucleotide exchange factor 4 (Homo sapiens), sequence (Q8WZA2 whole entry, looked up): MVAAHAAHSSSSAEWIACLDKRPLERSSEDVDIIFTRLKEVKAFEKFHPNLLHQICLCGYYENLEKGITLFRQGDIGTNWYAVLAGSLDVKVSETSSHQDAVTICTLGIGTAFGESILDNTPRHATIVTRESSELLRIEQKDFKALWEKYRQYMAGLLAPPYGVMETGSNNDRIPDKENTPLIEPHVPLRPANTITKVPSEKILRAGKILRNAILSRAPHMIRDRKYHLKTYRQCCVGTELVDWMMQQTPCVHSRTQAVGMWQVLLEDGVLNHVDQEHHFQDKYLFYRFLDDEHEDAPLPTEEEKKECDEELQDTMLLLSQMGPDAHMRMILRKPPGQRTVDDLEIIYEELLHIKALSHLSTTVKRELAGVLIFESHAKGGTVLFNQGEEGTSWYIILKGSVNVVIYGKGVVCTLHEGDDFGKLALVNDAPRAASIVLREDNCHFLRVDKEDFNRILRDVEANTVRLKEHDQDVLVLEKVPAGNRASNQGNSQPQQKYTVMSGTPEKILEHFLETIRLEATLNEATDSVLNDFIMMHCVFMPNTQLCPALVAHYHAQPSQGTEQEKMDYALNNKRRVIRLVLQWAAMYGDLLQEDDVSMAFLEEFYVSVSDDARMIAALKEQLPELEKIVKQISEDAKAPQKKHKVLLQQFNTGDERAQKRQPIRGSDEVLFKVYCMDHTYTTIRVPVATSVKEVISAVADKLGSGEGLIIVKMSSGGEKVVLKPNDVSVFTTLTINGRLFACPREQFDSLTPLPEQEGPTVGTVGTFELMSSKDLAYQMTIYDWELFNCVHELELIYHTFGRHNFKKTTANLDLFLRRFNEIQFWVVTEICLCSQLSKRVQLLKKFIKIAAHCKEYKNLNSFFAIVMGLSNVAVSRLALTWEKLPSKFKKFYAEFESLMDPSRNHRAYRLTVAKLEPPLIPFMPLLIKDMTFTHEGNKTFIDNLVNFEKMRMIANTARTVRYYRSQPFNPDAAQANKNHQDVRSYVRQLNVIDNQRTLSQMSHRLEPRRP

[3] = target: Rap guanine nucleotide exchange factor 4 (Homo sapiens) (UniProt Q8WZA2); assay: Confirmatory qHTS for antagonist of cAMP-regulated guanine nucleotide exchange factor 4 (EPAC2) (AID 1645885); also: nearly all actives have a fitted effect of over 25% in size; also: potency is read from the fitted curve at half-maximal effect
[4] = target: Rap guanine nucleotide exchange factor 3 (Homo sapiens) (UniProt O95398); assay: Counterscreen qHTS for antagonist of cAMP-regulated guanine nucleotide exchange factor 3 (EPAC1) (AID 1645888);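 also: fluorescence loss as bound BODIPY-GDP is released from Rap1B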
Procedure, shortened: (§1)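 Rap1B–BODIPY-GDP (250 nM) with 50 uM GDP; compounds pin-transferred to 9.74 nM–152 uM final (activator) or from 7.32 nM upwards (inhibitor). Fluorescence Ex/Em 480/540 nm read at 5 and 30 min, then after adding cAMP or buffer, at room temperature.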

[5] = target: Rap guanine nucleotide exchange factor 3 (Homo sapiens) (UniProt O95398); assay: Counterscreen qHTS for agonist of cAMP-regulated guanine nucleotide exchange factor 3 (EPAC1) (AID 1645889); also: nearly all actives have a fitted effect of over 40% in size
Procedure, shortened: as §1

[6] = target: Catechol O-methyltransferase (Homo sapiens) (UniProt P21964); assay: Confirmatory Screen for Target Class Profiling of Small Molecule Inhibitors of Methyltransferases (AID 1745852; calls by dose curve; also: potency is read from the fitted curve at half-maximal effect); details: MTase-Glo luminescence, SAH detection, recombinant enzyme; measured here: COMT max response; stronger effect = lower value
Catechol O-methyltransferase (Homo sapiens), sequence (P21964 whole entry, looked up): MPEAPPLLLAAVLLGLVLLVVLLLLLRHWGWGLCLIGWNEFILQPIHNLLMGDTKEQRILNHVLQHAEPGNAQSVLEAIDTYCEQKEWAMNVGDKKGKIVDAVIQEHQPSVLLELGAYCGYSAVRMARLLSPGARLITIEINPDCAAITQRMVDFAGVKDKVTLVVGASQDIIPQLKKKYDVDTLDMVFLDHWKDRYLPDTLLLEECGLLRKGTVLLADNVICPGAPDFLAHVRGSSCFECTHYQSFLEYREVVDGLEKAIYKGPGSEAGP

[7] = target: Guanidinoacetate N-methyltransferase (Homo sapiens) (UniProt Q14353); assay: as above; details: activity change, negative = inhibition: at 57.3 µM (top of the series) unless noted
[8] = target: Nicotinamide N-methyltransferase (Homo sapiens) (UniProt P40261); assay: as above; details: MTase-Glo luminescence, SAH detection, recombinant enzyme; measured here: NNMT max response; stronger effect = lower value
Nicotinamide N-methyltransferase (Homo sapiens), sequence (P40261 whole entry, looked up): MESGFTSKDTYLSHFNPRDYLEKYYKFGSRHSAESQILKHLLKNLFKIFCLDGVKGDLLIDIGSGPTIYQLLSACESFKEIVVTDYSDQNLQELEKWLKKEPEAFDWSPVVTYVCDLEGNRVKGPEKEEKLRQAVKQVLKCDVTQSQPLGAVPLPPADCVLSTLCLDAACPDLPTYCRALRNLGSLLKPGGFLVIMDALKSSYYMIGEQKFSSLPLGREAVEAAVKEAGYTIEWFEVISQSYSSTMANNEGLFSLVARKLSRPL

[9] = target: Phenylethanolamine N-methyltransferase (Homo sapiens) (UniProt P11086); assay: as above; details: MTase-Glo luminescence, SAH detection, recombinant enzyme; measured here: PNMT max response; stronger effect = lower value
Phenylethanolamine N-methyltransferase (Homo sapiens), sequence (P11086 whole entry, looked up, the tested form may be a part): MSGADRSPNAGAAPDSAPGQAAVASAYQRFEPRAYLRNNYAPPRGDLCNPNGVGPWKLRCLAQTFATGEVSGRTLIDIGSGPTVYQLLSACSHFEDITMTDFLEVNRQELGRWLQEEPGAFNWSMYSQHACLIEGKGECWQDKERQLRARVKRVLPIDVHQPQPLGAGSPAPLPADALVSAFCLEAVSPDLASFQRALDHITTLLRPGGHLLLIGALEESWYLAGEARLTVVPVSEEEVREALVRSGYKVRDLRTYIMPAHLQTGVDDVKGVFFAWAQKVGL

[10] = target: ATPase family AAA domain-containing protein 5 (Homo sapiens) (UniProt Q96QE3); assay: qHTS screen for small molecules that inhibit ELG1-dependent DNA repair in human embryonic kidney (HEK293T) cells expressing luciferase-tagged ELG1: Hit Confirmation using MMS Stimulated ELG1 (AID 624249);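 also: cells co-treated with MMS at 10 µM final alongside compound; luminescence of ELG1-luciferase fusion read with Amplight reagent; nearly all actives have a fitted effect of over 60% in size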
ATPase family AAA domain-containing protein 5 (Homo sapiens), sequence (Q96QE3 whole entry, looked up, the tested form may be a part): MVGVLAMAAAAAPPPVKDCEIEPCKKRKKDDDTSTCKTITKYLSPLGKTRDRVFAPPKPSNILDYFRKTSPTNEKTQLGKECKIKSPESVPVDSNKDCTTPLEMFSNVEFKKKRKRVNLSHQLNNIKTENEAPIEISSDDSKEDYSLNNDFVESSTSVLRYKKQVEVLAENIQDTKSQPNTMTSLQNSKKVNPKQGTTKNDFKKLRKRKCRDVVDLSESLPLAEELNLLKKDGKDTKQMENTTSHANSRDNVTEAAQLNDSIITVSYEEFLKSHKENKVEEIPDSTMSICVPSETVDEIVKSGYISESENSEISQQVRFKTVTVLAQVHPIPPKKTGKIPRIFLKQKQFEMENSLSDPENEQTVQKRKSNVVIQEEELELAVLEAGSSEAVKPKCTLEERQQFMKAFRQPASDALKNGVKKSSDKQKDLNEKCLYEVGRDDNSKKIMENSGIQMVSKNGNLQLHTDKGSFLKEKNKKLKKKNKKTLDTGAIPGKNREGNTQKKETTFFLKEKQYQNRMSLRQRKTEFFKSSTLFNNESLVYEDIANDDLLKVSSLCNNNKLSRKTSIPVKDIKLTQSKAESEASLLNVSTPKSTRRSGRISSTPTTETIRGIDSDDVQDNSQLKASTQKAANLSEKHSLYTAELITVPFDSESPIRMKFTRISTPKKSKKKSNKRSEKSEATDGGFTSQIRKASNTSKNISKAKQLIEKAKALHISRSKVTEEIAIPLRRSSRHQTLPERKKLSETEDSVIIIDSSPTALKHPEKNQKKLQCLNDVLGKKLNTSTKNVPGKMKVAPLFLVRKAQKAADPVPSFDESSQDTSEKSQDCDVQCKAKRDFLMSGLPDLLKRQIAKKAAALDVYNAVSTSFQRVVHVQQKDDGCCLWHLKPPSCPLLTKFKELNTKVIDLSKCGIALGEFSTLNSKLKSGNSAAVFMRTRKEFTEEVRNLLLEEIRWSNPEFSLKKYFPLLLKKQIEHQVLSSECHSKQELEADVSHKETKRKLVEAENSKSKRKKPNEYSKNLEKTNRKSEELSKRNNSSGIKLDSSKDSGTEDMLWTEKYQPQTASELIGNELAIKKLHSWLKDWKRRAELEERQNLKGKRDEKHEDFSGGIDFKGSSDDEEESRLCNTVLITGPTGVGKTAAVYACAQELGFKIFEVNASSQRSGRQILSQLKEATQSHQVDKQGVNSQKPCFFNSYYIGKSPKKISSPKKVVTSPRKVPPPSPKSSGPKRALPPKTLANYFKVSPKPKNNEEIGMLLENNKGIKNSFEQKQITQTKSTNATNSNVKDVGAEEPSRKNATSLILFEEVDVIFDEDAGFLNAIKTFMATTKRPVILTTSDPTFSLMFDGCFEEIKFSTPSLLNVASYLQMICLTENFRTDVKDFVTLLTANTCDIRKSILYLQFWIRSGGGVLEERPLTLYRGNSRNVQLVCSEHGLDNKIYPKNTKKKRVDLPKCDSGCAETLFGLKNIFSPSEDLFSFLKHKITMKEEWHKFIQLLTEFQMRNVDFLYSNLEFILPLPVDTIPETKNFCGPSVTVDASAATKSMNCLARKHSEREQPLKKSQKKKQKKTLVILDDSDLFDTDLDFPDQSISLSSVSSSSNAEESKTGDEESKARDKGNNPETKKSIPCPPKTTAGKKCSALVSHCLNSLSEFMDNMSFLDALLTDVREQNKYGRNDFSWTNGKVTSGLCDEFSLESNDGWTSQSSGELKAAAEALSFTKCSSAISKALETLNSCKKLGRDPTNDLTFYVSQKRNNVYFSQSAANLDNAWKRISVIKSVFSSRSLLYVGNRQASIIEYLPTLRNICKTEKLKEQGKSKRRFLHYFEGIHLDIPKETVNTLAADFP
Procedure, shortened: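 ELG1-luciferase HEK293T cells were plated at 2,000 cells/well, and about 5 h later test compounds were pin-transferred alongside MMS (final 10 µM). After 16 h, luciferase activity was read with Amplight reagent; hits suppress the signal.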

[11] = qHTS screen for small molecules that inhibit ELG1-dependent DNA repair: Hit Confirmation with MMS Viability (AID 624251);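 also: viability read 16 h after compound addition; nearly all actives have a fitted effect of over 60% in size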
Procedure, shortened: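 ELG1-luc HEK293T cells, 2,000/well, given compounds about 5 h after plating together with MMS at 10 µM final; viability measured by CellTiter-Glo after 16 h.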

[12] = target: Tumor susceptibility gene 101 protein (Homo sapiens) (UniProt Q99816); assay: qHTS Assay for Iinhibitors of HIV-1 Budding by Blocking the Interaction of PTAP/TSG101: Hit Validation (AID 651600); also: nearly all actives have a fitted effect of over 70% in size
Tumor susceptibility gene 101 protein (Homo sapiens), sequence (Q99816 whole entry, looked up, the tested form may be a part): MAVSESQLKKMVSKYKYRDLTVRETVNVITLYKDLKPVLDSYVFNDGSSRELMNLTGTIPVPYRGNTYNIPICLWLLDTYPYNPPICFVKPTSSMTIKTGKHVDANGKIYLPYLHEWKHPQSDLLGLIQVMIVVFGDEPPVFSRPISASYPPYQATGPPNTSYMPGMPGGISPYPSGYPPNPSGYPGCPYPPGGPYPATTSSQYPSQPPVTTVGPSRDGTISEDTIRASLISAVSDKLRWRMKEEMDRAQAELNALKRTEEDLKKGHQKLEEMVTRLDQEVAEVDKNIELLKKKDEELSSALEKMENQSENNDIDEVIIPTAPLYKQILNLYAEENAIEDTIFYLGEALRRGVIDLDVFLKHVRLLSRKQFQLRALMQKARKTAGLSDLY
Procedure, shortened: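 Fluorescence polarization binding assay: Tsg101 binding domain (10 uM final) pre-dispensed with compounds, then FITC-labeled PTAP-motif peptide (50 nM final) added; 20 min at r.t. in HEPES pH 7.5 buffer with NaCl, Tween 20, EDTA, TCEP.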

CCCc1cc2c(-c3ccccc3)cc(=O)oc2cc1OCc1ccc(C(=O)O)o1
Potency [1]: inactive | Potency [2]: inactive | Potency [3]: inactive | Potency [4]: inactive | Potency [5]: inactive | activity [6]: -44.4% | Potency [7]: 24.1 µM (active) | activity [8]: -57.8% | activity [9]: -42%

COc1cc(N)c(Cl)cc1C(=O)OCC(=O)c1ccc2c(c1)NC(=O)CO2
Potency [10]: inactive | outcome [11]: inactive | Potency [1]: inactive | Potency [2]: inactive | Potency [3]: inactive | Potency [4]: inactive | Potency [5]: inactive

COC(=O)c1cc2c(N)c(C(=O)c3ccc(Cl)cc3)sc2nc1C(OC)OC
Potency [12]: inactive | Potency [1]: inactive | activation [2]: 5.58% [at 17.1 µM, percent relative to cAMP agonist control] (inactive) | Potency [3]: inactive | activity change, negative = inhibition [4]: -4.3% [at 30.8 µM] (inactive) | activation [5]: 42.3% [at 30.8 µM] (inactive)

O=C(COC(=O)c1cccc(NS(=O)(=O)c2ccc(F)c(F)c2)c1)NC(=O)NC1CCCC1
Potency [1]: inactive | Potency [2]: inactive | Potency [3]: inactive | Potency [5]: inactive

CC(C)(C)Cc1c(-c2ccco2)nc2ccc(Cl)cn12
Potency [1]: inactive | activation [2]: 1.87% [at 17.1 µM, percent relative to cAMP agonist control] (inactive) | Potency [3]: inactive | activation [5]: 3.65% [at 30.8 µM] (inactive)

O=C(O)CCCC(=O)N1CCN(c2nc(-c3ccccc3Cl)c3cc(Br)ccc3n2)CC1
Potency [1]: inactive | Potency [2]: inactive | Potency [3]: 13.5 µM (active) | Potency [5]: inactive

Cc1ccc(C)c(S(=O)(=O)N2CCN(C(=O)/C=C/c3ccco3)CC2)c1
Potency [1]: inactive | Potency [2]: inactive | Potency [3]: inactive | Potency [5]: inactive

Cc1oc2ccc(O)c(CN(C)Cc3ccccc3)c2c1C(=O)Nc1cccc(C(F)(F)F)c1
Potency [1]: inactive | Potency [2]: inactive | Potency [3]: inactive | Potency [5]: inactive

Cc1occc1C(=O)N/N=C/C1=C(N2CCOCC2)C(=C/c2ccc(Cl)cc2Cl)/CC1
Potency [1]: inactive | Potency [2]: inactive | Potency [3]: inactive | Potency [5]: inactive

Nc1ncc(Br)cc1S(=O)(=O)Nc1cc(C(F)(F)F)cc(C(F)(F)F)c1
Potency [1]: inactive | Potency [2]: inactive | Potency [3]: inactive | Potency [5]: inactive

Cc1ccc(NS(=O)(=O)c2ccc(C(=O)N3CC(C)CC(C)C3)cc2)cc1 (stereo unspecified)
Potency [1]: inactive | Potency [2]: inactive | Potency [3]: inactive | Potency [5]: inactive

CCOC(=O)c1nc(C)nc(Sc2n[nH]c(-c3cc(Cl)cc(Cl)c3)n2)c1C
Potency [1]: inactive | activation [2]: 2.66% [at 17.1 µM, percent relative to cAMP agonist control] (inactive) | Potency [3]: inactive | activation [5]: 19.4% [at 30.8 µM] (inactive)

COC(=O)c1ccccc1NC(=S)NC(=O)c1ccc(C)cc1
Potency [1]: inactive | activation [2]: 2.96% [at 17.1 µM, percent relative to cAMP agonist control] (inactive) | Potency [3]: inactive | activation [5]: 7.2% [at 30.8 µM] (inactive)

CCCc1[nH]c2ccc(C(=O)OC)cc2c1CCC
Potency [1]: inactive | Potency [2]: inactive | Potency [3]: 19 µM (active) | Potency [5]: inactive

CCCCn1c(CNC(=O)C23CC4CC(CC(C4)C2)C3)nnc1SCC(=O)Nc1nnc(C)s1
Potency [1]: inactive | activation [2]: 3.57% [at 17.1 µM, percent relative to cAMP agonist control] (inactive) | Potency [3]: inactive | activation [5]: 1.72% [at 30.8 µM] (inactive)

C=CCn1c(SCC(=O)Nc2cc(Cl)ccc2C(=O)O)nc2sc(C)c(C)c2c1=O
Potency [1]: inactive | activation [2]: 10.1% [at 17.1 µM, percent relative to cAMP agonist control] (inactive) | Potency [3]: inactive | activation [5]: 1.53% [at 30.8 µM] (inactive)

CCC(C)(C)c1ccc(OCC(=O)N(C)C)c(C(C)(C)CC)c1
Potency [1]: inactive | Potency [2]: inactive | Potency [3]: 67.5 µM (active) | Potency [5]: inactive

CNC(=O)c1ccc(Nc2nnc(-c3ccc(O)cc3)c3ccccc23)cc1
Potency [1]: inactive | Potency [2]: inactive | Potency [3]: inactive | Potency [5]: inactive

CCCCC[C@@H](C)N1C[C@H](COCc2ccccc2)Oc2cc(N3CC[C@@H](O)C3)ccc2S1(=O)=O
Potency [1]: inactive | Potency [2]: inactive | Potency [3]: inactive | Potency [5]: inactive

C[C@H](CO)N1C[C@H](C)[C@@H](CN(C)Cc2ccc(Cl)c(Cl)c2)Oc2c(NC(=O)CCC(F)(F)F)cccc2C1=O
Potency [1]: inactive | Potency [2]: inactive | Potency [3]: 19 µM (active) | Potency [5]: inactive

COc1ccc(N2C(=O)Cc3cc(OC)c(OC)cc3C2c2ccc(F)cc2)cc1 (stereo unspecified)
Potency [1]: inactive | Potency [2]: inactive | Potency [3]: inactive | Potency [5]: inactive

O=C(CSc1nnc(-c2cccs2)n1Cc1ccco1)Nc1ccc2c(c1)OCO2
Potency [1]: inactive | Potency [2]: inactive | Potency [3]: inactive | Potency [5]: inactive

Cc1cc(C)nc(SCC(=O)c2ccc(C)c(C)c2)n1
Potency [1]: inactive | Potency [2]: inactive | Potency [3]: 13.5 µM (active) | Potency [5]: inactive

CN(CC(=O)Nc1ccc(F)cc1)C(=O)COC(=O)C1CCN(c2ccc(C(F)(F)F)cn2)CC1
Potency [1]: inactive | Potency [2]: inactive | Potency [3]: inactive | Potency [5]: inactive
